The nature of experiment [1]: TOX21_p53_BLA_p2_viability: Viability Assessment in the Tox21 HCT-116 p53 Agonism Beta-lactamase Assay, Phase 2 (AID 2283591).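 Also: compound exposure lasted 16 h at 37 °C; actives lower the ATP signal meaning cytotoxicity.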 The procedure, abridged: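 HCT116 p53-bla cells, 4000/well, dosed after 5 h plating (217-fold dilution of DMSO stocks) and incubated 16 h at 37C. Viability taken as cellular ATP by CellTiter-Glo luminescence after 30 min RT; signal loss marks cytotoxicity.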

For experiment [2], the target named is Cellular tumor antigen p53 (Homo sapiens) (UniProt P04637). Nature of the experiment: TOX21_p53_BLA_p2_ratio: Tox21 HCT-116 p53 Agonism Beta-lactamase Assay, Ratio, Phase 2 (AID 2283592). The procedure, abridged:
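Human colon HCT116 cells with an inducible p53 beta-lactamase reporter are exposed to test chemicals for 16 h at 37C. Reporter induction is read as the 460/530 nm emission ratio after CCF4-AM loading, normalized to DMSO.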

Experiment [3] is described as follows: TOX21_p53_BLA_p3_viability: Viability Assessment in the Tox21 HCT-116 p53 Agonism Beta-lactamase Assay, Phase 3 (AID 2283593).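 Also: cells exposed to compound for 16 h before reading.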 The procedure, abridged:
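HCT116 cells, 4000/well, dosed 5 h after plating by pin transfer (217-fold dilution from DMSO stock) and incubated 16 h at 37C, 5% CO2. Viability read as ATP luminescence with CellTiter-Glo after 30 min at room temperature.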

Experiment [4] concerns the target Cellular tumor antigen p53 (Homo sapiens) (UniProt P04637). Nature of the experiment: TOX21_p53_BLA_p3_ratio: Tox21 HCT-116 p53 Agonism Beta-lactamase Assay, Ratio, Phase 3 (AID 2283596). An outline of the steps:
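HCT116 p53-bla cells (4000/well) given compound in DMSO (217-fold dilution) after 5 h, incubated 16 h at 37C. CCF4-AM substrate 2 h at room temperature; 460/530 nm emission ratio, gain fitted against DMSO.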

Experiment [5] is described as follows: TOX21_p53_BLA_p4_viability: Viability Assessment in the Tox21 HCT-116 p53 Agonism Beta-lactamase Assay, Phase 4 (AID 2283597).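 Also: hits lower the luminescence signal meaning cytotoxicity.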 The procedure, abridged: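 Luminescent ATP readout (CellTiter-Glo, 30 min, room temperature) in the same wells as the p53 bla ratio. HCT116 cells were treated for 16 h at 37C with DMSO-dissolved compounds.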
Experiment [6] is described as follows: TOX21_p53_BLA_p5_viability: Viability Assessment in the Tox21 HCT-116 p53 Agonism Beta-lactamase Assay, Phase 5 (AID 2283600). The procedure, abridged:
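Seeded cells (4000/well) settle 5 h before compound addition. Plates then incubate 16 h at 37C, receive FRET substrate for 2 h, and finally CellTiter-Glo, with luminescence measured after a 30 min room-temperature incubation.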

The target of experiment [7] is Cellular tumor antigen p53 (Homo sapiens) (UniProt P04637). Nature of the experiment: TOX21_p53_BLA_p4_ratio: Tox21 HCT-116 p53 Agonism Beta-lactamase Assay, Ratio, Phase 4 (AID 2283601). The procedure, abridged: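 HCT-116 p53 beta-lactamase reporter cells (4000/well) preincubated 5 h, then compound (217-fold dilution of DMSO stock) for 16 h at 37C. CCF4-AM substrate added 2 h at room temperature; 460/530 nm emission ratio fitted upward versus DMSO.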
Sequence of Cellular tumor antigen p53 (Homo sapiens) (P04637 whole entry, looked up): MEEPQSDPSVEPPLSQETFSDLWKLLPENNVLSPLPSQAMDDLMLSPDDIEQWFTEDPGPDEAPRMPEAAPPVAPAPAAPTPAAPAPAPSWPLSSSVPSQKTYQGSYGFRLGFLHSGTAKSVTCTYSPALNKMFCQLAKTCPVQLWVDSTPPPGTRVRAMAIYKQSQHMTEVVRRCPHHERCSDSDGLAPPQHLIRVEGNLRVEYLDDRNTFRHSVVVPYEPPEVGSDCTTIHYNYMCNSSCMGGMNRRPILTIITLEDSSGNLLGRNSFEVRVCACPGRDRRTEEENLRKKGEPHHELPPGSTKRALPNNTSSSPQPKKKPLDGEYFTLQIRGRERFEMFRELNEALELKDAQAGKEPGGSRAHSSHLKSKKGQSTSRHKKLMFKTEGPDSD

The target is the same in experiment [8]. The experiment in a line: TOX21_p53_BLA_p5_ratio: Tox21 HCT-116 p53 Agonism Beta-lactamase Assay, Ratio, Phase 5 (AID 2283599). The procedure, abridged: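 HCT-116 p53-bla cells (4000/well) plated 5 h, dosed with compound (217-fold DMSO dilution) for 16 h at 37 C; CCF4-AM substrate 2 h at room temperature. Activity is the 460/530 nm emission ratio (405 nm excitation), fitted in gain-of-signal direction versus DMSO.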

In a further experiment the target is PGR (gene 5241) (UniProt P06401). Nature of the experiment: TOX21_PR_BLA_Followup_Antagonist_ratio: Tox21 HEK293 Progesterone Receptor (PR) Antagonism Beta-lactamase Follow-Up Assay, Ratio (AID 2283934).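 Also: PR-UAS-bla HEK293T cells stimulated with 1 nM R5020 agonist for 16 hr.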 An outline of the steps:
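Antagonist mode used 1 nM R5020 (final) as agonist on a beta-lactamase reporter line in HEK293T cells. Activity was taken from the substrate cleavage ratio after 16 hr exposure.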

The nature of experiment [9]: TOX21_PR_BLA_Followup_Agonist_viability: Viability Assessment in the Tox21 HEK293 Progesterone Receptor (PR) Agonism Beta-lactamase Follow-Up Assay (AID 2283935).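 Also: signal loss means lower viability so actives are cytotoxic.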 The procedure, abridged:
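Multiplexed viability counter-screen: ATP-coupled luciferase signal measured after 30 min at room temperature, following 16 hr compound treatment of PR-UAS-bla HEK293T cells grown in charcoal-stripped serum.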

A short description of experiment [10]: TOX21_PR_BLA_Followup_Antagonist_viability: Viability Assessment in the Tox21 HEK293 Progesterone Receptor (PR) Antagonism Beta-lactamase Follow-Up Assay (AID 2283936).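 Also: hits lower the luminescence signal meaning cytotoxicity.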 The procedure, abridged:
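PR-UAS-bla HEK293T cells (3,000/well, 2% charcoal-stripped FBS) given compound plus R5020 agonist, 16 h at 37C. CellTiter-Glo added after bla read, 30 min at room temperature; luminescence loss indicates cytotoxicity.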

Experiment [11] deals with Thyroid hormone receptor alpha (Rattus norvegicus) + Thyroid hormone receptor beta (Rattus norvegicus) (UniProt P18113+P63059). The experiment in a line: TOX21_TR_LUC_GH3_Antagonist_Followup: Tox21 GH3 Thyroid Hormone Receptor Antagonism Luciferase Follow-Up Assay (AID 2283942). An outline of the steps: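 Antagonist mode: GH3 cells seeded 1,500/well, compounds at 15 concentrations (92 uM to 5nM final) plus T3 at 1.0 nM final, 24 h at 37C. Luciferase read with ONE-Glo after 30 min at room temperature.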

A further experiment deals with THRA (gene 7067) (UniProt P10827). Nature of the experiment: TOX21_TRA_COA_Antagonist_Followup_ratio: Tox21 Thyroid Hormone Receptor alpha Antagonism through Coactivator Recruitment Follow-Up Assay, Ratio (AID 2283953). An outline of the steps: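 This follow-up to the GH3 luciferase screen checks specificity in a cell-free format. It measures SRC-2 coactivator peptide binding to TRα LBD by TR-FRET and scores loss of ratio signal relative to DMSO.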
Sequence of THRA (gene 7067) (P10827 whole entry, looked up, the tested form may be a part): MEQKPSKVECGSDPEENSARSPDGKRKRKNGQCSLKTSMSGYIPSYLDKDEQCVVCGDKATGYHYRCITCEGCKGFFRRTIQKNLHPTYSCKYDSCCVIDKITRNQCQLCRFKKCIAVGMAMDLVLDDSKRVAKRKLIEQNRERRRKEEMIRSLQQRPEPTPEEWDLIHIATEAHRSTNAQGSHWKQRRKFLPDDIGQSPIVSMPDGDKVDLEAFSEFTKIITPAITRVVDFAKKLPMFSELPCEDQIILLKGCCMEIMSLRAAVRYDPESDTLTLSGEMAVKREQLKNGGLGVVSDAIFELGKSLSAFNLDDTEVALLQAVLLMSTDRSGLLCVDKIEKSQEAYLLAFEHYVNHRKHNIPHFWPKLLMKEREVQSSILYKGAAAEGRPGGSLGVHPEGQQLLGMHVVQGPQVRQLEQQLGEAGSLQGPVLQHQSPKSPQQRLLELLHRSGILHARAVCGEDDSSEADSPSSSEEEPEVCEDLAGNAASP

The next experiment deals with THRB (gene 7068) (UniProt P10828). Nature of the experiment: TOX21_TRB_BLA_Antagonist_Followup_ratio: Tox21 Thyroid Hormone Receptor beta Antagonism Beta-lactamase (BLA) Follow-Up Assay, Ratio (AID 2283958). An outline of the steps: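 In this antagonist-mode follow-up, a stably integrated GAL4-TRβ LBD fusion drives a UAS-beta-lactamase reporter in HEK293T cells. Loss of ratio signal relative to DMSO after 18 h treatment indicates activity; parallel CellTiter-Glo flags cytotoxicity.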
Sequence of THRB (gene 7068) (P10828 whole entry, looked up, the tested form may be a part): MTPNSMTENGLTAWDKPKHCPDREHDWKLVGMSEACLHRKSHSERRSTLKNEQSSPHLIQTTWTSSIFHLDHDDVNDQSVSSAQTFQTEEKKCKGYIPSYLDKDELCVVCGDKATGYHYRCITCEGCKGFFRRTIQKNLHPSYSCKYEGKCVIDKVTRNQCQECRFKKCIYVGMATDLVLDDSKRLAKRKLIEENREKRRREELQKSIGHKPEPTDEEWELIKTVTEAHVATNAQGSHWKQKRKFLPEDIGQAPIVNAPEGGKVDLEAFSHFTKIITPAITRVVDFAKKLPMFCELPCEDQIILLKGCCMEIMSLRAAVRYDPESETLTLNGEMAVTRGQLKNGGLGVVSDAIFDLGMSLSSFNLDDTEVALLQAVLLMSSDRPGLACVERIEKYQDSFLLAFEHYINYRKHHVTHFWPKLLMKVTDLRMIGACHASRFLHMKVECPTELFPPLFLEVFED

The nature of experiment [12]: TOX21_TRB_BLA_Antagonist_Followup_viability: Viability Assessment in the Tox21 Thyroid Hormone Receptor beta Antagonism Beta-lactamase (BLA) Follow-Up Assay (AID 2283961). The procedure, abridged:
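In the same wells as the reporter read, cell health was gauged by CellTiter-Glo ATP luminescence, with signal loss indicating reduced viability. Cells had been exposed to test compounds for 18 h.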

Experiment [13] deals with Retinoic acid receptor RXR-alpha (Homo sapiens) (UniProt P19793). Nature of the experiment: TOX21_TR_RXR_BLA_Antagonist_Followup_ratio: Tox21 Thyroid Hormone Receptor beta Retinoid X Receptor alpha (RXRa) Antagonism Beta-lactamase (BLA) Follow-Up Assay, Ratio (AID 2283972). The procedure, abridged: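 Compounds were tested in triplicate at 11 concentrations on RXRa-bla HEK293T cells for 16 h. Substrate cleavage ratio, normalized to DMSO, gave the endpoint.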
Sequence of Retinoic acid receptor RXR-alpha (Homo sapiens) (P19793 whole entry, looked up): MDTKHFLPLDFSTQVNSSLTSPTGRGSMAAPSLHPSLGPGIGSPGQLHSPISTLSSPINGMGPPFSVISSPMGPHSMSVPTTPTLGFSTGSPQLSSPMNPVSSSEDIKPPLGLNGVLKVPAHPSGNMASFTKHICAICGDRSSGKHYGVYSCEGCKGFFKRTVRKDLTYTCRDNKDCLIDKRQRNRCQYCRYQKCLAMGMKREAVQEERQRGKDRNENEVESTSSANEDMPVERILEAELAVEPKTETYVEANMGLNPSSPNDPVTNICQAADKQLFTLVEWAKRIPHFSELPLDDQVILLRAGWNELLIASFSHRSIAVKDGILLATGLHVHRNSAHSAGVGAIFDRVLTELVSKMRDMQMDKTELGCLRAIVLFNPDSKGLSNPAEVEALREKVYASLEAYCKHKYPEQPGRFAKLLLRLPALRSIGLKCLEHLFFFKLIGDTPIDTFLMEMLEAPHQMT

Experiment [14] can be described thus: TOX21_TR_RXR_BLA_Antagonist_Followup_viability: Viability Assessment in the Tox21 Thyroid Hormone Receptor beta Retinoid X Receptor alpha (RXRa) Antagonism Beta-lactamase (BLA) Follow-Up Assay (AID 2283979). The procedure, abridged:
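RXRa-bla HEK293T cells (2,500/well, phenol red-free DMEM, 2% charcoal-stripped FBS) were attached 5 h, then exposed to compounds at 11 concentrations in triplicate for 16 h at 37C. Viability measured by CellTiter-Glo ATP luminescence, bidirectional fitting versus DMSO.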

Results on eleven compounds are retold here after PubChem BioAssay (EPA / NIEHS).

Inconclusive results are not listed. Activity calls are given as the source filed them. The calls were made as follows: active = hit-call score of the fitted dose curve at least 0.9, where 1 is the maximum; inconclusive = response in the unintended direction; inactive = score below 0.9.

Sequence of PGR (gene 5241) (P06401 whole entry, looked up): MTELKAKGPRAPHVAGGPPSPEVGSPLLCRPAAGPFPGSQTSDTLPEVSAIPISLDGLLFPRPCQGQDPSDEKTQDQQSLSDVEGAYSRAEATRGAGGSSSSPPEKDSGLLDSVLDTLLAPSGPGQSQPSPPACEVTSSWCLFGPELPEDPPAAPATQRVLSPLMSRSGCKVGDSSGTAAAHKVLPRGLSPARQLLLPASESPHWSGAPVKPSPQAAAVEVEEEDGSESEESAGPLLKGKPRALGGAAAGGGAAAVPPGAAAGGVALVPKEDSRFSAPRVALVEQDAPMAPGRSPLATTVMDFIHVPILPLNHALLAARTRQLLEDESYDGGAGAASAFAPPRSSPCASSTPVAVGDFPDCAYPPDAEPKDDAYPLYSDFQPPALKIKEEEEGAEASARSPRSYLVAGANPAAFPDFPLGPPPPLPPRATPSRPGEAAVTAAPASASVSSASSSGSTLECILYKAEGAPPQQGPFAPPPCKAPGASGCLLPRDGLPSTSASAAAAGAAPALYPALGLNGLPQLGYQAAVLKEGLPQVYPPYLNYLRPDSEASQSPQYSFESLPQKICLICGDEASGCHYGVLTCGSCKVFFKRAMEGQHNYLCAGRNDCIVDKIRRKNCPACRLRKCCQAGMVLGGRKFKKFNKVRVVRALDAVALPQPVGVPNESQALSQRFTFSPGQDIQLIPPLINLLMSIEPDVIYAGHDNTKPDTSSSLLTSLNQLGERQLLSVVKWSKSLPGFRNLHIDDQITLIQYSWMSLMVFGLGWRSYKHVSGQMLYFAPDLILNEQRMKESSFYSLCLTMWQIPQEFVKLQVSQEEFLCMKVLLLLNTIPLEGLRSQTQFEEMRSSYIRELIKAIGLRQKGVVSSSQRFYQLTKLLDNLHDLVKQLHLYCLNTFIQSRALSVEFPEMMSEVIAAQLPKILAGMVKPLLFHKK

As to `CN(C(=O)CCCOc1ccc2[nH]c(=O)ccc2c1)C1CCCCC1`, the call in experiment [1], in experiment [2], in [3], in experiment [4], in experiment [5] and in [6] was inactive.

Consider `OCCCNc1ccccc1`, for which the compound was called inactive in [1], in experiment [2], in experiment [3], in experiment [4], in experiment [5] and in experiment [6]. Further, the result in experiment [7] was inactive.

As for `Cc1cc(Nc2ccc(O)cc2)ccc1N`, the compound was classed as inactive in experiment [1], in experiment [2], in experiment [5], in experiment [8] and in experiment [7]. The half-maximal activity concentration (AC50) in experiment [3] is 46.7 µM (active); in experiment [4], 41.2 µM (active).

As for `CCOC(=O)C1=C(C)NC(C)=C(C(=O)OC)C1c1cccc([N+](=O)[O-])c1` (stereo not given), the call in experiment [1], in experiment [2], in experiment [3], in experiment [4], in [5] and in [8] was inactive. Further, the outcome in experiment [7], in experiment [9] and in experiment [10] was inactive. Further, the half-maximal activity concentration (AC50) with PGR (gene 5241) is 14.9 µM (active).

As for `CC(C[N+](C)(C)C)OC(N)=O` (stereo not given), the call in experiment [1], in [2], in experiment [3], in [4], in experiment [5] and in [6] was inactive.

With `COc1ccc2nc(NC(=O)Nc3ccccc3)sc2c1`, the result in experiment [1], in [2], in [3], in experiment [4], in experiment [5] and in experiment [8] was inactive. Moreover, the result (in experiment [7]; in [11]; with THRA (gene 7067); with THRB (gene 7068); in experiment [12]; in [13]) was inactive. In [14], the compound was classed as inactive.

Take `COc1cc2c(cc1OC)-c1cc3ccc(OC)c(OC)c3c[n+]1CC2`: the compound was classed as inactive in [1], in [2], in experiment [3], in experiment [4], in experiment [5] and in [6].

For `Nc1ccc(S(=O)(=O)Nc2ccc(Cl)nn2)cc1`, the outcome in [1], in [2], in [3], in experiment [4], in [5] and in [8] was inactive. Also, the outcome in experiment [7] was inactive.

For `Cc1ccc(NC(=O)c2ccc(CN3CCN(C)CC3)cc2)cc1Nc1nccc(-c2cccnc2)n1`, the outcome in [1], in experiment [2], in experiment [3], in experiment [4], in experiment [5] and in experiment [8] was inactive. Also, the result in experiment [7] was inactive.

In the case of `Cc1ccc(/C=N/n2c(-c3ccccc3)csc2=S)cc1`, the compound was classed as inactive in experiment [1], in experiment [2], in [3], in [4], in [5] and in experiment [8]. Further, the outcome in experiment [7], in experiment [9] and in experiment [10] was inactive. In addition, the AC50 in the experiment with PGR (gene 5241) was 23 µM (active).

In the case of `Cc1nnc(C(C)C)n1C1C[C@H]2CC[C@@H](C1)N2CC[C@@H](NC(=O)C1CCC(F)(F)CC1)c1ccccc1` (stereo not given in full), the compound was called inactive in experiment [1], in experiment [2], in [3], in experiment [4], in [5] and in experiment [6].

Usually AC50 stands for the midpoint of the concentration-response curve, whichever way the signal moves.
